Screens: PubChem, several laboratories
H9c2 protect = cardioprotection against H2O2-induced cell death, primary screen, uHTS, H9c2 cells, ATPLite luminescence | H9c2 cardiomyocytes, H2O2 injury protection, 2 h | protection from H2O2 cell death, % at 20 µM | 360,000 tested, 0.63% active;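 active means compounds giving at least 50% protection of heart cells from peroxide-induced death in the single-dose screen, raw or plate-pattern-corrected value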;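 further: 0% = DMSO wells with peroxide and 100% = DMSO wells without peroxide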
MIN6 prolif = inducers of MIN6 beta-cell proliferation, primary screen, ATP luminescence, uHTS | MIN6 cells proliferation, ATPlite luminescence, 48 h; cells starved in 0.2% serum; 100% = growth in 10% serum | proliferation, % at 10 µM | 330,000 tested, 0.29% active | AID 2380, 2010;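 active means compounds whose signal lies at least 3.5 SD above the mean of all wells on their plate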;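 further: 0% = DMSO-treated cells in low-serum medium and 100% = 10% serum control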
FAS TE block = FAS thioesterase domain inhibitors, primary screen, biochemical, fluorescence intensity, uHTS; AID 602261, 2012; recombinant FAS-TE, OMFH fluorogenic substrate, fluorescence endpoint; inhibition, % at 15 µM; Fatty acid synthase (Homo sapiens), P49327; 360,000 tested, 0.67% active;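 active means compounds whose normalised, plate-corrected inhibition of enzyme fluorescence in the single-dose primary screen is 50% or more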;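 further: 0% = DMSO with enzyme and 100% = substrate without enzyme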
Target sequence (P49327 whole entry, looked up, the tested form may be a part): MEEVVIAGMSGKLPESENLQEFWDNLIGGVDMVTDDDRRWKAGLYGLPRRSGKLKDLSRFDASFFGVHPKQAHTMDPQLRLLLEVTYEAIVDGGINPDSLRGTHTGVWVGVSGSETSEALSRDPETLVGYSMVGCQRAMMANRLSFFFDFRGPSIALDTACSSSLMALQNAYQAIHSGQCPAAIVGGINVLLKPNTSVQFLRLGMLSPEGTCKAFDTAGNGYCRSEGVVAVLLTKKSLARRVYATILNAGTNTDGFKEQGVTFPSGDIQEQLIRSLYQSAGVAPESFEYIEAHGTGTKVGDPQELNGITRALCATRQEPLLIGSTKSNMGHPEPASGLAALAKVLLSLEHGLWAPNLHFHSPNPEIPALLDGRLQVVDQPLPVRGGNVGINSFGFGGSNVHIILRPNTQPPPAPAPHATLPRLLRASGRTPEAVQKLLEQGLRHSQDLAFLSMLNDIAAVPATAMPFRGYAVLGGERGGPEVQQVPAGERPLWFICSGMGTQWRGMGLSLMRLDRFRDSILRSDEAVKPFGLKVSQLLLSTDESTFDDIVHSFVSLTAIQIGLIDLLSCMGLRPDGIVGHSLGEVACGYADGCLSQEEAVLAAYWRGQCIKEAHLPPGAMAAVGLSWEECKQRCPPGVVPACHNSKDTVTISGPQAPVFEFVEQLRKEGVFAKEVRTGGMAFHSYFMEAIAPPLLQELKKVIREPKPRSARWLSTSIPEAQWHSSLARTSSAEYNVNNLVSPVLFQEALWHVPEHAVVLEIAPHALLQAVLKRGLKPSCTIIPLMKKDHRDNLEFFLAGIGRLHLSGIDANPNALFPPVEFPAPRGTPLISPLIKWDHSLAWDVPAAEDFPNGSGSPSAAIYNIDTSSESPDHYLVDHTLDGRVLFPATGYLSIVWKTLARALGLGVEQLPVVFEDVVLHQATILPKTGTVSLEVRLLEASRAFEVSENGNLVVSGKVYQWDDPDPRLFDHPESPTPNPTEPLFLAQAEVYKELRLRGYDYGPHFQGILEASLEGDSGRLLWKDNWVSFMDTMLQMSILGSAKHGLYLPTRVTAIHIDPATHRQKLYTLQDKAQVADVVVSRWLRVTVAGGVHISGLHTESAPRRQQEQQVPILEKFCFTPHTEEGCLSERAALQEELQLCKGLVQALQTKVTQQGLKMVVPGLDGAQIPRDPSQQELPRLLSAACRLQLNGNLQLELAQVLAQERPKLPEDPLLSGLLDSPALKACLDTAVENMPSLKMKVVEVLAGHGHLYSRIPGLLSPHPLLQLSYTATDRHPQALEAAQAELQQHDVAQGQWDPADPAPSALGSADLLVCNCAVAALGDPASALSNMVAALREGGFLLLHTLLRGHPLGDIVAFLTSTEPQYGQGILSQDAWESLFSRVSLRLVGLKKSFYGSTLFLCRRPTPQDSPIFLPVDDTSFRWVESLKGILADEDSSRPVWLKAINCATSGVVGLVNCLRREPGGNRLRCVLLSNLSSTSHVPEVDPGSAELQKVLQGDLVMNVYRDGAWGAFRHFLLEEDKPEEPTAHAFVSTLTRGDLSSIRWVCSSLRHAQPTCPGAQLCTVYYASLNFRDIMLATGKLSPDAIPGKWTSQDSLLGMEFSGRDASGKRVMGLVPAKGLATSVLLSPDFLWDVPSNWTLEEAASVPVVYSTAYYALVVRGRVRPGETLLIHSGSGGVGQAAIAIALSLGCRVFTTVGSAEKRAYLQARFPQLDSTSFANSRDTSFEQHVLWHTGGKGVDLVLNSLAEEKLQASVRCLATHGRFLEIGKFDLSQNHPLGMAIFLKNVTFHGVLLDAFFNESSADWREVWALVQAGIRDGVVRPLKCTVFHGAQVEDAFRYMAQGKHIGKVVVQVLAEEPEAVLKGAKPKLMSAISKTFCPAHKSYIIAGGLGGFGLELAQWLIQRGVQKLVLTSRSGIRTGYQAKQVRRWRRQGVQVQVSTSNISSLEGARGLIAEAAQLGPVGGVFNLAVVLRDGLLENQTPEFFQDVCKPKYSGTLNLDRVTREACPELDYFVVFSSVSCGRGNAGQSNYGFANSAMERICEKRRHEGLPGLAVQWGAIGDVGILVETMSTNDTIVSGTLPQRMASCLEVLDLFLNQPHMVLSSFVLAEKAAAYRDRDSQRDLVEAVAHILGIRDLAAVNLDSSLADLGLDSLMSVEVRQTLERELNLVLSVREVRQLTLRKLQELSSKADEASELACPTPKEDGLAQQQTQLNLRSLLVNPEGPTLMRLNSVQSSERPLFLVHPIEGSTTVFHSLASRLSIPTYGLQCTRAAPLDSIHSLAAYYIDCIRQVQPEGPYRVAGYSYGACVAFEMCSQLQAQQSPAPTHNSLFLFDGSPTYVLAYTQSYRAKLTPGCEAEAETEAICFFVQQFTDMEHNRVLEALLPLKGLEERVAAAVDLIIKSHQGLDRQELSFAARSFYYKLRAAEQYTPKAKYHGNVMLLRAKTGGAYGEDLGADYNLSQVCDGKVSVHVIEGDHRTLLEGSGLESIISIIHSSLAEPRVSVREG
aDG glyco act = activators of alpha-DG glycosylation, primary screen, uHTS, Pro5-aDG cells, AlphaScreen. alpha-DG glycosylation AlphaScreen (IIH6); 0% Pro5, 100% B10-LARGE cell signal. activation, % at 10 µM. 360,000 tested, 0.22% active;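 active means activation of at least 8% versus controls, or a plate z-score of at least 8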;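 further: Pro5 are CHO cells carrying HIG-tagged alpha-DG that lacks glycosylation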
H9c2 TAG inh = inhibitors of triacylglycerol accumulation, primary screen, cell-based, uHTS, fluorescence, H9c2 | inhibition, % at 12.5 µM | 230,000 tested, 0.66% active | AID 651582, 2012 | H9c2 cells, Nile Red lipid (TAG) fluorescence; cells loaded with 200 µM oleic acid;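 active means pattern-corrected inhibition of lipid staining of at least 50% with the nuclear-stain viability signal not falling by more than 50%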;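 further: 0% = DMSO wells and 100% = triacsin C control wells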
Calpain2 inh = inhibitors of pig calpain II, primary screen, biochemical, fluorogenic peptide substrate, 1536-well; purified calpain II, 30 min; inhibition, % at 16 µM; 220,000 tested, 0.37% active; AID 1236, 2008;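 active means inhibition above about 50%, limit read from the data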
H9c2 TAG conf = triacylglycerol accumulation inhibitors, retest, confirmation, cell-based, single concentration, Nile Red fluorescence, H9c2. 990 tested, 71% active. AID 651629, 2012. inhibition, % at 12.5 µM. shares compounds with H9c2 TAG inh. H9c2 lipid accumulation; cells loaded with 200 µM oleic acid;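 active means mean inhibition across replicates of 40% or more; inactive means mean inhibition below 40%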;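 further: plate controls were DMSO only wells for no effect and Triacsin C treated wells for full effect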
An asterisk follows results filed as active; / = no result given. Compounds with a hit are over-represented: about 2.3% of the library has one in this group of screens.

SMILES	H9c2 protect	MIN6 prolif	FAS TE block	aDG glyco act	H9c2 TAG inh	Calpain2 inh	H9c2 TAG conf
COc1cccc(-c2cc(C(=O)Nc3ccc(N(C)C(C)=O)cc3)c3cc(Br)ccc3n2)c1	17	0	44	0	50*	/	57*
O=C(Cc1ccc2ccccc2c1)NC(Cc1ccccc1)C(=O)O (centres undefined)	0	/	-5	0	3	/	/
CC(C)Oc1ccc(C(=O)OCC(=O)NCCNC(=O)COC(=O)c2ccc(OC(C)C)cc2)cc1	2	-1	12	0	12	/	/
COc1ccc(CCn2c(S)nc3ccccc3c2=O)cc1	5	-1	-2	0	/	/	/
COc1ccccc1NC(=O)COc1ccccc1C(=O)c1cnn(-c2ccccc2)c1	19	0	36	0	/	-6	/
O=[N+]([O-])c1ccc(/C=N/Nc2ncccc2[N+](=O)[O-])s1	-1	-3	-3	1	64*	/	33
COc1ccc(-n2nnnc2C(c2ccccc2OC(F)(F)F)N2CCN(C/C=C/c3ccccc3)CC2)cc1 (centres undefined)	-7	/	24	0	/	/	/
Cc1ccc(Oc2ccc(S(=O)(=O)N3CCOCC3)cc2C(N)=O)c(-n2nc3ccccc3n2)c1	11	-3	-2	0	50*	-26	46*
C=C1c2nc3ccccc3n2C=C(c2ccc(C)cc2)N1c1ccccc1	-18	/	24	1	56*	/	80*
C=CCNc1sc(C(=O)c2ccc(C)cc2)c(N)c1C#N	-5	-1	-2	0	-4	-2	/
O=C(Nc1ccc(/C=C/c2nc3ccccc3o2)cc1)c1c(F)cccc1F	-11	-2	10	0	54*	-43	55*
COc1ccccc1NS(=O)(=O)c1cccc(C(=O)NCC(c2ccc(F)cc2)N2CCOCC2)c1 (centres undefined)	14	-2	-2	0	8	/	/
Oc1ccc(C[C@H]2CNC(=S)N2CC2CCCN2C[C@H](Cc2ccc(O)cc2)N2C[C@H](Cc3ccc(O)cc3)N(CC3CCCCC3)C2=S)cc1 (some centres undefined)	4	/	-68	-1	75*	/	73*
Cc1ccc(S(=O)(=O)N2CCN(C(=O)CSc3nc4ccccc4c(=O)[nH]3)CC2)c(C)c1	46	-4	1	0	24	-85	/
O=C(Nc1nnc(C2=COCCO2)o1)c1cccc([N+](=O)[O-])c1	6	0	-4	0	3	/	/
C[C@H](CO)N1C[C@H](C)[C@@H](CN(C)Cc2ccc(-c3ccccc3)cc2)Oc2c(NC(=O)Cc3ccccc3)cccc2C1=O	0	-6	19	0	50*	/	59*
Cc1csc2c(=O)sc(NC(=O)c3ccc(F)cc3)nc12	-2	0	-1	0	-4	-31	/
O=C(CN1CCN(S(=O)(=O)c2ccc(F)c(Cl)c2)CC1)N1CCOCC1	1	-3	-11	0	6	/	/
COc1ccc(-c2nnn(CC(=O)Nc3ccc4c(c3)OCCO4)n2)cc1OC	-10	-1	-8	0	-36	/	/
O=C(Nc1nc(-c2ccccc2)cs1)C1CCCN(S(=O)(=O)c2cccc([N+](=O)[O-])c2)C1 (centres undefined)	-7	-3	32	1	62*	-138	47*
COc1ccc2sc(-c3ccc(N(C)C)cc3)c(C#CCCO)c2c1	-17	-7	18	1	76*	/	87*
COc1cc(C2C(C#N)=C(N)Oc3cc4c(cc32)OCO4)cc(OC)c1OC (centres undefined)	2	-5	0	-1	51*	-11	71*
COc1ccc(NS(=O)(=O)c2cc(NC(=O)c3cc(=O)c4ccccc4o3)ccc2OC)cc1	42	-2	8	0	12	-125	/
Cc1ccc(-c2nc3c(c(SCC(=O)N4CCOCC4)n2)Cc2c(CO)cnc(C)c2O3)cc1	36	-3	-2	-1	/	/	/
COc1ccc(NC(=S)N(CCCN2CCCC2)Cc2cccn2Cc2ccc(Cl)cc2)cc1Cl	-6	-6	31	0	71*	-2	56*
SMILES	H9c2 protect	MIN6 prolif	FAS TE block	aDG glyco act	H9c2 TAG inh	Calpain2 inh	H9c2 TAG conf
CCOC(=O)CN(C(=O)CSc1nnc2c(n1)[nH]c1ccccc12)c1ccccc1	5	0	-2	0	51*	16	29
COc1ccc(NC(=O)C2(C)Cc3c(-c4ccc5c(c4)OCO5)ccnc3O2)cn1 (centres undefined)	12	/	4	0	52*	/	53*
Cc1ccnc(N2CCC(C(=O)Nc3ccc(Oc4ccccc4)cc3)CC2)n1	-2	-2	-8	0	52*	-36	14
CCCCCc1cc(=O)oc2c(C(CCN(CC)CC)c3cc(OC)c(OC)c(OC)c3)c(OC)cc(OC)c12 (centres undefined)	-28	-9	8	-1	114*	-9	97*
C=CCC[C@@H](Cc1ccc(F)cc1)C(=O)OC[C@@H](Cc1c[nH]c2ccccc12)NC(=O)[C@@H](CC=C)CC(=O)N(CCO)Cc1ccccc1	10	-5	23	0	60*	/	60*
COc1cccc(/C=N/NC(=O)CSc2cccc3cccnc23)c1	-8	-2	1	0	61*	-83	56*
CN(C)C(CNC(=O)C1CCN(S(=O)(=O)c2cc(Cl)ccc2Cl)CC1)Cc1ccccc1 (centres undefined)	12	/	5	2	3	/	/
CS(=O)(=O)Nc1cccc(NC(=O)c2cccc3c(-c4cccnc4)coc23)c1	43	/	-3	0	8	/	/
COc1ccc(/C=C2\C(=O)ON=C2c2ccccc2)cc1	9	-4	-2	0	/	/	/
CCCCCCCOC(=O)C1=C(C)Nc2ncnn2C1c1cccs1 (centres undefined)	-2	-4	1	2	-19	-10	/
Cn1cc2cc(NC(N)=S)ccc2n1	-1	-2	-8	0	7	-24	/
CCOc1ccc2nc(NC(=O)C3CCCN(S(=O)(=O)c4c(C)noc4C)C3)sc2c1 (centres undefined)	-12	-5	21	1	57*	12	75*
